# Target: Torsin-1A-interacting protein 1 (Homo sapiens) (UniProt Q5JTV8)
# Experiment: LAP1 binders from COS7 cell lysate, primary screen, small-molecule microarray, 635/667 nm fluorescence (AID 1116)
# Details: COS7-hLAP1 lysate binding, 635 nm fluorescence, higher = more signal
# Sequence of Torsin-1A-interacting protein 1 (Homo sapiens) (Q5JTV8 whole entry, looked up): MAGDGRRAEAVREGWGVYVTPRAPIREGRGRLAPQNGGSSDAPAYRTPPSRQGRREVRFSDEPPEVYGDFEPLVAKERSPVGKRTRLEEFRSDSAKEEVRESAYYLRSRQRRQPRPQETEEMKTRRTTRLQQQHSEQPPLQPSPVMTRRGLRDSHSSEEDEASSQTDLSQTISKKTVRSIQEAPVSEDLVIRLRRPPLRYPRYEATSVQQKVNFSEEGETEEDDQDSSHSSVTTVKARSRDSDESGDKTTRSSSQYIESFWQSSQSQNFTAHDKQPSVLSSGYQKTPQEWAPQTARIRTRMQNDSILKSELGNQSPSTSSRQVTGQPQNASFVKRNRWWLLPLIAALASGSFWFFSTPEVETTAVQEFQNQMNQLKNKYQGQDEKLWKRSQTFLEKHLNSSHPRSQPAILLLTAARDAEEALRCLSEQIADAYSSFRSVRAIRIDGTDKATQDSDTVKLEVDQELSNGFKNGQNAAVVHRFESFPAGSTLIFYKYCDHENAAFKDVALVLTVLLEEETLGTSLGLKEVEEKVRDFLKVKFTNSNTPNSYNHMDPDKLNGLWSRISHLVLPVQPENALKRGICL
row,Compound,composite z-score
1,COc1cc(C(O)C2C=CC3C(=O)N(C)C(=O)C3N2NC(=O)OC(C)(C)C)cc(OC)c1OC (stereo not drawn),0.102
2,COc1ccc([Si](C)(C)[C@@H]2[C@@H](CC(=O)N(CCO)Cc3ccccc3)O[C@]3(C(=O)N(C)c4c(Br)cc(C)cc43)[C@H]2C)cc1,0.13
3,COC(=O)[C@@]1(Cc2ccccc2)[C@H]2c3cc(C(=O)N(C)C)n(Cc4ccccn4)c3C[C@H]2CN1C(=O)c1ccccc1,1.77
4,O=C1NC(=O)C2C1C=CC(C(O)CCc1ccccc1)N2Nc1ccccn1 (stereo not drawn),2.33
5,CCOC(=O)C1=CCC(c2cccc(Cl)c2)O1 (stereo not drawn),0.291
6,C=C(COC)C(=O)CC[C@H](OC(=O)c1ccccc1-c1ccccc1C(=O)O)c1ccc(CO)o1,0.77
7,N#Cc1ccc(NN2C(C(O)c3ccco3)C=CC3C(=O)N(c4ccccc4)C(=O)C32)cc1 (stereo not drawn),-0.247
8,COC(=O)C(CC#Cc1ccc2c(c1)[C@]1(C(=O)N2)[C@H](C(=O)N2CCc3cc(OC)c(OC)cc3C2)[C@H]2C(=O)O[C@H](c3ccccc3)[C@H](c3ccccc3)N2[C@@H]1c1ccc(OCCO)cc1)C(=O)OC,0.254

# Target: Alpha-bungarotoxin (Bungarus multicinctus) (UniProt P60615)
# Experiment: alpha-bungarotoxin binders on microarray, profiling panel, artefact control for SMM control protein annotation, biochemical, small-molecule microarray, Alexa647 label, 635/667 nm fluorescence (AID 1117)
# Details: alpha-BTX-A647 binding fluorescence, higher = more signal
# Sequence of Alpha-bungarotoxin (Bungarus multicinctus) (P60615 whole entry, looked up): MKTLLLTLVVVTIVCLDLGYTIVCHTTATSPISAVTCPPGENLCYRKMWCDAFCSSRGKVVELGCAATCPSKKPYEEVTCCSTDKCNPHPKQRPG
row,Compound,composite z-score
1,CCCCC(CC)C(O)C1C=CC2C(=O)NC(=O)C2N1Nc1ccccn1 (stereo not drawn),1.36
2,CC(C)C[C@@H]1NC(=O)[C@@H]2C[C@H](C(=O)NCCCC[N+](C)(C)C)[C@H](c3cccc(OCCO)c3)N2C1=O,0.324
3,COCCOC(=O)N1C(=O)[C@@]2(c3ccccc31)[C@H](c1ccccc1OCCO)N1[C@H](c3ccccc3)[C@H](c3ccccc3)OC(=O)[C@H]1[C@@H]2C(=O)N1CCc2cc(OC)c(OC)cc2C1,0.91
4,CN1C(=O)C2C=CC(C(O)COCc3ccccc3)N(Nc3ccccc3)C2C1=O (stereo not drawn),0.347
5,[N-]=[N+]=NCc1ccccc1[C@H]1OC(c2ccc(OCCCO)cc2)=N[C@@]1(Cc1ccccc1N=[N+]=[N-])C(=O)NCCN1CCOCC1,1.45
6,C[N+](C)(C)CCCCNC(=O)[C@H]1C[C@H]2C(=O)NCC(=O)N2[C@H]1c1ccc(O)cc1,0.832
7,Cc1ccc(F)cc1S(=O)(=O)N[C@@H]1CCN(C(=O)c2ccc(OC(C)C)cc2)C1,0.247
8,COCCOC(=O)N1C(=O)[C@@]2(c3ccccc31)[C@H](c1ccc(OCCO)cc1)N1[C@H](c3ccccc3)[C@H](c3ccccc3)OC(=O)[C@H]1[C@@H]2C(=O)NC[C@H](O)c1ccccc1,1.92
9,CCCCC=C[C@@H](NC(=O)CCc1ccccc1)c1ccccc1,1.19
10,COc1ccc([Si](C)(C)[C@@H]2[C@@H](CCO)O[C@]3(C(=O)N(Cc4ccc(N5C(=O)c6ccccc6Oc6ccccc65)cc4)c4ccccc43)[C@H]2C)cc1,0.0794
11,CC[C@@H]1[C@@H]2C3C(=O)N(CC)C(=O)C3CC(=O)[C@@H]2[C@H](c2ccc(C)cc2)N1S(=O)(=O)c1ccc(C)cc1 (stereo partly drawn),0.564
12,COCCOC(=O)N1C(=O)[C@@]2(c3cc(C#CC4(O)CCCCCC4)ccc31)[C@H](C(=O)N1CCc3cc(OC)c(OC)cc3C1)[C@H]1C(=O)O[C@H](c3ccccc3)[C@H](c3ccccc3)N1[C@@H]2c1ccccc1OCCO,1.46
13,COc1ccc(C#Cc2ccc3c(c2)[C@]2(C(=O)N3)[C@H](C(=O)O)[C@H]3C(=O)O[C@H](c4ccccc4)[C@H](c4ccccc4)N3[C@@H]2c2ccc(OCCO)cc2)cc1,2.28
14,COc1ccc(C#Cc2ccc3c(c2)[C@]2(C(=O)N3)[C@H](c3ccc(OCCO)cc3)N3[C@H](c4ccccc4)[C@H](c4ccccc4)OC(=O)[C@H]3[C@@H]2C(=O)N2CCN(c3ncccn3)CC2)cc1,0.235
15,[N-]=[N+]=NCc1ccccc1[C@H]1OC(c2ccc(OCCCO)cc2)=N[C@@]1(Cc1ccccc1N=[N+]=[N-])C(=O)N1CCCCC1,1.3
16,CCCC=C(CCC)[C@@H](NS(=O)(=O)c1ccccc1)c1ccc(C(F)(F)F)cc1,1.28
17,COc1cc2c(cc1OC)CN(C(=O)[C@@H]1[C@H]3C(=O)O[C@H](c4ccccc4)[C@H](c4ccccc4)N3[C@H](c3ccc(O)cc3)[C@@]13C(=O)Nc1ccc(C#CCNC(N)=O)cc13)CC2,0.469
18,COc1ccc([Si](C)(C)[C@@H]2[C@@H](CCO)O[C@]3(C(=O)N(Cc4cccc(N5C(=O)COc6ccccc65)c4)c4ccccc43)[C@H]2C)cc1,0.748

row,Compound,composite z-score
1,C=CC[C@@]1(C(=O)NCCN2CCOCC2)N=C(c2ccc(OCCCO)cc2)O[C@@H]1c1ccccc1,0.991
2,O=C1c2ccccc2[C@](Cc2ccccc2I)(C(=O)NCC(F)(F)F)[C@H](c2ccc(CO)cc2)N1Cc1ccccc1,0.928
3,COc1ccc(C(=O)Nc2ccc3c(c2)[C@]2(O[C@@H](CCO)[C@H]([Si](C)(C)c4ccc(OC)cc4)[C@H]2C)C(=O)N3Cc2ccccc2)cc1,0.375
4,COC(=O)[C@@]1(Cc2ccc(OC)cc2)[C@H]2c3cc(C(=O)N(C)C)n(CCF)c3C[C@H]2CN1C(=O)c1ccccc1,1.79
5,COC(=O)c1c(CC[C@@H](CO)NC(=O)N[C@@H](C)Cn2cc(C3(O)CCCC3)nn2)oc(C(C)=O)c1C(=O)OC,0.282
6,CC1=C2[C@@H](CCc3ccccc3)OB(O)C[C@@H]2[C@@H]2C(=O)C=CC(=O)[C@@H]2C1,1.2
7,CCCNC(=O)[C@@]1(Sc2ccc(C)cc2)CC(=O)N(Cc2ccccc2)[C@@H]1c1ccc(CO)cc1I,1.19
8,CC(C)C(CO)N1C(=O)[C@@H]2[C@H]3C(=O)OCC=C[C@H]3OC23C=CCN(Cn2nnc4ccccc42)C(=O)[C@@H]13 (stereo partly drawn),-0.284
9,O=[N+]([O-])c1ccc(C[n+]2ccc(-c3ccc(CO)cc3)cc2)o1,1.49
10,COc1cc(C(O)C2C=CC3C(=O)N(C)C(=O)C3N2NC(=O)OC(C)(C)C)cc(OC)c1OC (stereo not drawn),0.312
11,COc1ccc([Si](C)(C)[C@@H]2[C@@H](CC(=O)N(CCO)Cc3ccccc3)O[C@]3(C(=O)N(C)c4c(Br)cc(C)cc43)[C@H]2C)cc1,0.0978
12,COC(=O)[C@@]1(Cc2ccccc2)[C@H]2c3cc(C(=O)N(C)C)n(Cc4ccccn4)c3C[C@H]2CN1C(=O)c1ccccc1,0.94
13,O=C1NC(=O)C2C1C=CC(C(O)CCc1ccccc1)N2Nc1ccccn1 (stereo not drawn),0.67
14,CCOC(=O)C1=CCC(c2cccc(Cl)c2)O1 (stereo not drawn),-0.383
15,C=C(COC)C(=O)CC[C@H](OC(=O)c1ccccc1-c1ccccc1C(=O)O)c1ccc(CO)o1,0.239
16,N#Cc1ccc(NN2C(C(O)c3ccco3)C=CC3C(=O)N(c4ccccc4)C(=O)C32)cc1 (stereo not drawn),0.518
17,COC(=O)C(CC#Cc1ccc2c(c1)[C@]1(C(=O)N2)[C@H](C(=O)N2CCc3cc(OC)c(OC)cc3C2)[C@H]2C(=O)O[C@H](c3ccccc3)[C@H](c3ccccc3)N2[C@@H]1c1ccc(OCCO)cc1)C(=O)OC,1.08

# Source: PubChem BioAssay
